ELG1 repair inh = qHTS screen for small molecules that inhibit ELG1-dependent DNA repair in human embryonic kidney (HEK293T) cells expressing luciferase-tagged ELG1. HEK293T ELG1-luciferase reporter, luminescence, 16 h; DNA damage induced by 5-fluorouridine. Potency, µM (doses to about 46.1 µM), most hits filed as inhibitors. 330,000 tested, 2.3% active; note: nearly all actives have a fitted effect of over 55% in size
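Reporter activity after DNA damage by 5-fluorouridine is monitored. Compound-treated cells incubate 16 hr at 37 °C, then ONE-Glo is added for 30 min before luminescence reading.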
Gal4-VP16 FLuc = VP16 counterscreen qHTS for inhibitors of ROR gamma transcriptional activity; Drosophila S2 Gal4-VP16 UAS-luciferase, luminescence, 20 h; Potency, µM (titrated, usually from 53.6 µM), usual class: inhibitors; 310,000 tested, 3.5% active; AID 2546, 2010;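 note: Gal4-VP16 expression switched on by copper sulfate through the metallothionein promoter; nearly all actives have a fitted effect of over 50% in size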
BRCA1 expr act = qHTS Assay to Identify Small Molecule Activators of BRCA1 Expression; MCF7-BRCA1-FFLuc reporter, luminescence, 48 h; response scale: scaled: vehicle 0%, 10 µM genistein 100%; Potency, µM (doses to about 46.1 µM), hits mostly activators; 380,000 tested, 1.1% active; AID 624202, 2012; note: nearly all actives have a fitted effect of over 80% in size
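48 h compound treatment of MCF7-BRCA1-FFLuc cells (phenol-red free MEM, 37 °C), then 15 min with luciferase substrate and luminescence imaging.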
RORg inh = qHTS for inhibitors of ROR gamma transcriptional activity. Drosophila S2 Gal4-RORgamma UAS-luciferase reporter, 20 h. Potency, µM (titrated, usually from 53.6 µM), most hits filed as inhibitors. 310,000 tested, 5.4% active. AID 2551, 2010; note: nearly all actives have a fitted effect of over 60% in size
Target sequence (P51450 whole entry, looked up, the tested form may be a part): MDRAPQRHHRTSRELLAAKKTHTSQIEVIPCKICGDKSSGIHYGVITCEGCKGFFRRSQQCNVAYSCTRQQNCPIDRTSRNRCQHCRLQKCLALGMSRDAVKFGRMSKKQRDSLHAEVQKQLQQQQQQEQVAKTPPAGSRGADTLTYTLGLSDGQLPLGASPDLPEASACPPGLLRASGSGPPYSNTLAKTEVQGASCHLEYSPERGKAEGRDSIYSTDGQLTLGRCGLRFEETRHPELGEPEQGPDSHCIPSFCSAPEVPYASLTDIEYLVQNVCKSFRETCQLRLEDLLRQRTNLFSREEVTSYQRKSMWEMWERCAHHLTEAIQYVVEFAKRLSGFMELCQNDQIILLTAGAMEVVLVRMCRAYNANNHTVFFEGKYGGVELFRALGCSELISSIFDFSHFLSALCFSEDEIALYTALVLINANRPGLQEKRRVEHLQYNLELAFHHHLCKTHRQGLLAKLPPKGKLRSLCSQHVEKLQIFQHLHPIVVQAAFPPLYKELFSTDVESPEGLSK
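Drosophila Schneider cells stably carrying a metallothionein-driven Gal4 DBD–ROR gamma fusion and a UAS-Photinus luciferase reporter were exposed to compound for 1 hr, then induced with copper sulfate (700 uM final) for 20 hr at ambient temperature before luminescence reading.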
p53 reactivator = qHTS assay for re-activators of p53 using a Luc reporter | H1299 p53-A138V BP100-luciferase reporter, luminescence, 24 h | Potency, µM (highest dose often 92.2 µM), hits mostly activators | 320,000 tested, 0.063% active; note: nearly all actives have a fitted effect of over 45% in size
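H1299 (p53-null), stable ts p53-A138V + BP100-Luc; 1000 cells/well, Opti-MEM/10% FBS; cpd 4 pt, 1:5; 24 h, 37 deg C, 5% CO2; detection reagent 10 min RT; luminescence.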
Giardia killer = Small Molecules that selectively kill Giardia lamblia: qHTS; Giardia lamblia trophozoite viability; activity change, % at 7.66 µM, hits read low; 340,000 tested, 0.15% active; AID 540267, 2011; in the data active = activity change below about -80%; inconclusive = between about -30% and that limit;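 note: parasites exposed to compound for two days anaerobically before the ATP read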
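Trophozoite viability was measured as ATP-dependent luminescence, read 15-30 min after reagent addition. Before that, parasites at 100 cells/well were exposed to compounds for 48 h, anaerobically, at 37 deg C.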
Large screens that a line does not name were inactive; ! = not active in a repeat. Compounds with a hit are over-represented: about 7.6% of the library has one in this group of screens. Unless noted, calls come from the whole dose curve; as a rule, active = well fitted curve in the direction sought with a large enough effect; inconclusive = small, poorly fitted or top-dose-only effect, or another doubt; inactive = no such curve, though single readings can be large; an effect the other way counts as inactive or inconclusive.

CC(NC(=O)CN1C(=O)NC2(CCCCC2C)C1=O)c1ccccc1 (stereo not given)	ELG1 repair inh inconclusive (no result: Gal4-VP16 FLuc, RORg inh)
CCc1ccc(NC(=O)CCCN2C(=S)NC(C)(C)CC2C)cc1 (stereo not given)	Gal4-VP16 FLuc inconclusive, RORg inh 4.5µM
Cc1[nH]c2ccccc2c1C(=O)CSC(=S)N1CCOCC1	ELG1 repair inh inconclusive
COc1ccc(C/C(N)=N/OC(=O)C(c2ccccc2)c2ccccc2)cc1OC	Gal4-VP16 FLuc inconclusive
CN(Cc1cccs1)C(=O)c1ccc(Cl)c(S(=O)(=O)N2CCCCCC2)c1	ELG1 repair inh 21µM (no result: Gal4-VP16 FLuc, RORg inh)
COc1ccc(C(=O)Nc2cccc(-c3nnc(-c4ccco4)o3)c2)cc1	ELG1 repair inh 21µM, Gal4-VP16 FLuc inconclusive, RORg inh inconclusive
COC(=O)c1sccc1NC(=O)Nc1cc(C)ccc1OC	none
Cc1ccccc1C(=O)O/N=C(\N)c1ccccc1	ELG1 repair inh inconclusive, Gal4-VP16 FLuc 10µM, RORg inh 7.1µM, Giardia killer inconclusive
O=C(CCCOc1ccc(Cl)cc1Cl)Nc1nnc(C2CC2)s1	ELG1 repair inh inconclusive
COc1cc2c(cc1OC)C1=C(C#N)CC/C(=N\S(=O)(=O)c3cccc(Cl)c3)N1CC2	ELG1 repair inh inconclusive
CCn1c(C)nc2cc(C#N)ccc21	RORg inh inconclusive
COc1ccccc1N(C)S(=O)(=O)c1ccc(Cl)c(C(=O)NCc2ccco2)c1	ELG1 repair inh 21µM (no result: Gal4-VP16 FLuc, RORg inh)
CN(C)c1ccc(-c2nc(-c3ccccn3)no2)cc1[N+](=O)[O-]	none (no result: ELG1 repair inh, Gal4-VP16 FLuc, RORg inh, p53 reactivator, Giardia killer)
CC1(C)CC(=O)C(C=Nc2ccc(O)c(N=CC3=C(O)CC(C)(C)CC3=O)c2)=C(O)C1	none
COc1ccccc1N(C)S(=O)(=O)c1ccc(C(=O)Nc2cccc(Br)c2)cc1	ELG1 repair inh 18µM (no result: Gal4-VP16 FLuc, RORg inh)
Cc1ccc(S(=O)(=O)NCCC(=O)NCC(c2cccs2)N(C)C)cc1 (stereo not given)	none (no result: Gal4-VP16 FLuc, RORg inh)
COc1cccc(Nc2ncc3nc(-c4ccc(F)cc4)c(=O)n(C)c3n2)c1	none (no result: ELG1 repair inh, BRCA1 expr act, p53 reactivator, Giardia killer)
Cc1noc(/C=C/Nc2ccc(F)cc2F)c1[N+](=O)[O-]	ELG1 repair inh inconclusive, RORg inh inconclusive, p53 reactivator inconclusive
CNC(=O)c1ccc(NC(=O)C2CCN(c3ncnc4sc(C)c(C)c34)CC2)cc1	ELG1 repair inh 9.2µM
COc1ccccc1NCC(=O)NC(=O)NC1CCCCC1	none (no result: Gal4-VP16 FLuc, RORg inh)
CCOC(=O)N1CCN(c2ncnc3c2[nH]c2ccc(OC)cc23)CC1	ELG1 repair inh inconclusive
CCOc1ccc(CN(CCC#N)C(=S)NC(=O)c2ccccc2)cc1	Gal4-VP16 FLuc 0.45µM, RORg inh 0.4µM
COc1ccc(-c2nn(-c3ccccc3)cc2/C=N/NC(=S)NC(C)C)cc1OC	ELG1 repair inh 11.6µM, Gal4-VP16 FLuc 2.24µM, RORg inh 1.41µM
O=C(CNC(=S)N(Cc1ccccc1)Cc1ccccc1F)NCc1ccc(Cl)cc1	ELG1 repair inh 23µM, RORg inh 2µM
Fc1ccc(CCNC(=S)Nc2ccc(F)cc2)cc1	ELG1 repair inh inconclusive, Gal4-VP16 FLuc 0.891µM, RORg inh 1µM, p53 reactivator inconclusive
O=C(Nc1nccs1)c1ccc(Cl)c(S(=O)(=O)N2CCCCC2)c1	Gal4-VP16 FLuc inconclusive, RORg inh 10µM (no result: ELG1 repair inh, p53 reactivator)
Nc1ccc2c(c1)C(=O)C(=O)c1ccccc1-2	ELG1 repair inh 4.61µM, Gal4-VP16 FLuc 2.82µM, RORg inh 1.78µM
CCOC(=O)Nc1sc(C)nc1-c1ccccc1	ELG1 repair inh inconclusive
